Data from PubChem BioAssay (NCI).
About 83,000 compounds went through this panel and 20% of them were active in at least one assay; those are over-represented in the sample as a whole.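 Single-concentration screen, 48 h exposure, 96-well plates. Endpoint: percent growth. Below 10 = active.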 Unmarked numbers belong to inactive results. Calls of active or inactive are those of the source.

Test system: NCI-H322M lung
Test: NCI-60 one-dose screen, 48 h (100 = growth as untreated, 0 = no growth, -100 = all killed)
Conditions: 10 µM unless noted
Method: Growth inhibition of the NCI-H322M human Non-Small Cell Lung tumor cell line is measured as a screen for anti-cancer activity. Cells are grown in 96 well plates and exposed to the test compound for 48 hours. Compounds are tested at a single concentration, which is 10^-5 M for most compounds. The reported endpoint is percent growth (GI% or GIPRCNT), where numbers from 0 - 100% represent growth inhibition, and numbers from -100% - 0 represent cell death. For example, a value of 40 represents 60% growth inhibition. A value of 0 means no net growth occurred over the course of the experiment. A value of -40 indicates 40% of cells at the beginning of the experiment died by the end of the experiment. A value of -100 means all cells are dead at the end of the experiment.
NCI-60 Human Tumor Cell Lines Screen was performed using the standard one-dose NCI protocol, which is described in more detail at https://dtp.cancer.gov/discovery_development/nci-60/default.htm.
Compounds with GIPRCNT values below 10 were considered active. Activity score was based on GIPRCNT using the following formula: […]
Score is 0 for GIPRCNT values of 100 or above, 50 for GIPRCNT values of 0, and 100 for GIPRCNT values of -100.

Q: For `O=Cc1ccc2nc(C(Cl)(Cl)Cl)ccc2c1`, which growth is on record?
A: 91.9%

Q: `CCCNC(=S)N/N=C(\C)c1ccccn1` was tested. Which growth did it give?
A: 4.31% (active)

Q: For `COc1ccc(-c2nc(-c3ccccc3OCc3ccccc3OC)nc(C)c2C(C)=O)cc1`, which growth is on record?
A: 94.7%

Q: With `Cn1nc(C(F)(F)F)cc1-c1c[nH]c(OCc2ccc(Cl)cc2)c(-c2ccc(Cl)c(C(F)(F)F)c2)c1=O` as the compound, how does the growth read?
A: 8.32% (active)

Q: With `CN(C)c1ccc(/C=N/Nc2nnc3n2N=C(c2ccc(Cl)cc2)CS3)cc1` as the compound, how does the growth read?
A: 102%

Q: `Cc1ccc2nc(CN(CCN(Cc3nc4ccc(C)cc4[nH]3)Cc3nc4ccc(C)cc4[nH]3)Cc3nc4ccc(C)cc4[nH]3)[nH]c2c1` was tested. Which growth did it give?
A: -95.7% (active)

Q: With `CCOc1cccc(/C=N/NC(=O)c2ccc(Nc3ccnc(C(F)(F)F)c3)cc2)c1O` as the compound, how does the growth read?
A: 22.3%

Q: Which growth does the source give for `C1=C\CCCCN2CC[C@H]3[C@H](CCCC/C=C\CCCN4C[C@@H](CCCCC/1)C[C@@H]3C4)C2` here?
A: 108%

Q: With `COc1cc(C2CC(c3ccc(Cl)cc3)=NN2C=O)ccc1OS(=O)(=O)c1ccc(C)cc1` (stereo not given) as the compound, how does the growth read?
A: 97%

Q: How did the growth turn out when `SCc1ccc(CS)cc1` was run?
A: 98.2%

Q: How did the growth turn out when `O=C(Nc1ccc(Cl)c(C(F)(F)F)c1)c1ccc(Nc2ccc(Cl)nn2)cc1` was run?
A: 92.9%

Q: Which growth does the source give for `Cc1c(-c2ccc(-c3ccccc3F)cc2)nc2ccc(F)cc2c1C(=O)O` here?
A: 44.5%

Q: For `COc1cc2c(cc1OCCCOc1cc3c(cc1OC)C(=O)N1CCC[C@H]1C=N3)C=CC(C)(C)O2`, which growth is on record?
A: 133%

Q: With `COc1ccc(-c2n[nH]nc2-c2cc(OC)c3c(c2)OCO3)cc1` as the compound, how does the growth read?
A: 13.9%

Q: With `CC1CCN(Cc2ccc(NC(=O)c3cc4ccc5cccnc5c4[nH]3)cc2)CC1` as the compound, how does the growth read?
A: 49.2%

Q: With `COC(=O)CNS(=O)(=O)c1ccc2c(c1)Cc1cc(S(=O)(=O)NCC(=O)OC)ccc1-2` as the compound, how does the growth read?
A: 106%

Q: For `COc1cc2nccc(Oc3ccc(NC(=O)C4(C(=O)Nc5ccc(F)cc5)CC4)cc3)c2cc1Oc1ccc(N)cn1`, which growth is on record?
A: 49.4%

Q: For `CCOC(=O)c1c(NC(=O)c2ccccc2)sc2c(O)c(CN(CC)CC)ccc12`, which growth is on record?
A: 50.6%

Q: With `COc1ccc(C(=O)c2c(N)nc3n2CCCC3)cc1OC` as the compound, how does the growth read?
A: 96.2%

Q: `CCCCOc1ncnc2nc[nH]c12` was tested. Which growth did it give?
A: 101%

Q: For `Cc1cc(C#Cc2ccccc2)ccc1-n1c(/C=C/c2ccc(F)cc2)nc2ccccc2c1=O`, which growth is on record?
A: 87.5%

Q: `CC(OC(=O)Nc1cccc(Cl)c1)C(=O)O` (stereo not given) was tested. Which growth did it give?
A: 101%

Q: For `COc1ccc(/C=C2\CCCC3=C2N=C2SC(C)=NN2C3c2ccc(OC)c(OC)c2)cc1OC` (stereo not given), which growth is on record?
A: 27.9%

Q: Which growth does the source give for `CCOc1ccc([C@@H]2[C@@H](Oc3ccccc3)C(=O)N2c2cc(OC)c(OC)c(OC)c2)cc1` here?
A: 38.6%

Q: For `FC(F)(F)c1ccc(/C=N/Nc2nnc3n2N=C(c2ccc(Cl)cc2)CS3)cc1`, which growth is on record?
A: 60.9%

Q: With `CCCCN(CCCC)CCC(O)c1cc2ccc(C(F)(F)F)cc2c2cc(C(F)(F)F)ccc12` (stereo not given) as the compound, how does the growth read?
A: 61.3%

Q: For `Brc1ccccc1Cn1c(-c2cncs2)nc2ccccc21`, which growth is on record?
A: 86.6%

Q: For `Cc1ccccc1CNc1ncnc2[nH]ncc12`, which growth is on record?
A: 114%

Q: With `C#CC[C@@H]1C[C@]2(C)[C@H]3CC[C@@H]4[C@H]5C(C(=C)C)CC[C@]5(C(=O)NCCCCN)CC[C@@]4(C)[C@]3(C)CC[C@H]2C(C)(C)[C@H]1OC(C)=O` (stereo not given in full) as the compound, how does the growth read?
A: 60.4%

Q: How did the growth turn out when `COC(=O)c1cc2oc(/C=N/NC(=O)c3cc4oc(-c5cccc(C(F)(F)F)c5)cc4[nH]3)cc2n1Cc1ccccc1` was run?
A: 88%

Q: For `Clc1ccccc1Nc1nnc(-c2ccncc2)s1`, which growth is on record?
A: 93.7%

Q: With `CC(=O)O[C@H]1[C@H](CC#CC#CC[C@@H]2C[C@]3(C)[C@H]4CC=C5[C@H]6[C@@H](C)[C@H](C)CC[C@]6(C(=O)NCCCCCCCCN)CC[C@@]5(C)[C@]4(C)CC[C@H]3C(C)(C)[C@H]2OC(C)=O)C[C@]2(C)[C@H]3CC=C4[C@H]5[C@@H](C)[C@H](C)CC[C@]5(C(=O)NCCCCCCCCN)CC[C@@]4(C)[C@]3(C)CC[C@H]2C1(C)C` as the compound, how does the growth read?
A: 106%

Q: For `Cc1cc(C)c2c(NC(=O)Nc3ccc(Cl)c(Cl)c3)n[nH]c2n1`, which growth is on record?
A: 91.3%

Q: For `COc1ccc([C@@H]2[C@@H](Cl)C(=O)N2c2cc(OC)c(OC)c(OC)c2)cc1C`, which growth is on record?
A: 35.3%

Q: How did the growth turn out when `CN1CCN(Cc2ccc(NC(=O)c3cncc(C#Cc4ccc(N)nc4)c3)cc2C(F)(F)F)CC1` was run?
A: 25.9%

Q: How did the growth turn out when `Cc1c(O)c(=O)n(-c2ccccc2)n1C` was run?
A: 108%

Q: `N#Cc1ccc(NC(=O)Nc2nc3ccc(OC(F)(F)F)cc3s2)cc1` was tested. Which growth did it give?
A: 4% (active)

Q: With `O=C(Oc1c(Cl)c(Cl)c(Cl)c(Cl)c1Cl)C1CCCN1C(=O)OCc1ccccc1` (stereo not given) as the compound, how does the growth read?
A: 39.9%

Q: How did the growth turn out when `CC1=NN(c2cccc(S(N)(=O)=O)c2)C(=O)C1` was run?
A: 96.9%

Q: `CC(=O)N(C)c1ccc(Nc2cc(C)[nH]c3ccc4ncnc4c23)cc1` was tested. Which growth did it give?
A: 77%
